Data on 8 compounds can be found in ChEMBL document CHEMBL3988442, “University of Dundee, Small-Polar-MMV Screening Library” (2021).

Parameters in all cases: scale not given: direction of the effect not stated beside the values
Test [1] deals with Protein translocase subunit SecA (Escherichia coli (strain K12)) (UniProt P10408). The test can be described thus: Assay to Identify E. coli SecA ATPase Inhibitors. The class given is functional. The following applies: 30 µM.
The target in test [2] is T1, Ubiquitin-activating enzyme e1, putative (Leishmania donovani (strain BPK282A1)) (UniProt E9BSI1).
T1 sequence (whole entry): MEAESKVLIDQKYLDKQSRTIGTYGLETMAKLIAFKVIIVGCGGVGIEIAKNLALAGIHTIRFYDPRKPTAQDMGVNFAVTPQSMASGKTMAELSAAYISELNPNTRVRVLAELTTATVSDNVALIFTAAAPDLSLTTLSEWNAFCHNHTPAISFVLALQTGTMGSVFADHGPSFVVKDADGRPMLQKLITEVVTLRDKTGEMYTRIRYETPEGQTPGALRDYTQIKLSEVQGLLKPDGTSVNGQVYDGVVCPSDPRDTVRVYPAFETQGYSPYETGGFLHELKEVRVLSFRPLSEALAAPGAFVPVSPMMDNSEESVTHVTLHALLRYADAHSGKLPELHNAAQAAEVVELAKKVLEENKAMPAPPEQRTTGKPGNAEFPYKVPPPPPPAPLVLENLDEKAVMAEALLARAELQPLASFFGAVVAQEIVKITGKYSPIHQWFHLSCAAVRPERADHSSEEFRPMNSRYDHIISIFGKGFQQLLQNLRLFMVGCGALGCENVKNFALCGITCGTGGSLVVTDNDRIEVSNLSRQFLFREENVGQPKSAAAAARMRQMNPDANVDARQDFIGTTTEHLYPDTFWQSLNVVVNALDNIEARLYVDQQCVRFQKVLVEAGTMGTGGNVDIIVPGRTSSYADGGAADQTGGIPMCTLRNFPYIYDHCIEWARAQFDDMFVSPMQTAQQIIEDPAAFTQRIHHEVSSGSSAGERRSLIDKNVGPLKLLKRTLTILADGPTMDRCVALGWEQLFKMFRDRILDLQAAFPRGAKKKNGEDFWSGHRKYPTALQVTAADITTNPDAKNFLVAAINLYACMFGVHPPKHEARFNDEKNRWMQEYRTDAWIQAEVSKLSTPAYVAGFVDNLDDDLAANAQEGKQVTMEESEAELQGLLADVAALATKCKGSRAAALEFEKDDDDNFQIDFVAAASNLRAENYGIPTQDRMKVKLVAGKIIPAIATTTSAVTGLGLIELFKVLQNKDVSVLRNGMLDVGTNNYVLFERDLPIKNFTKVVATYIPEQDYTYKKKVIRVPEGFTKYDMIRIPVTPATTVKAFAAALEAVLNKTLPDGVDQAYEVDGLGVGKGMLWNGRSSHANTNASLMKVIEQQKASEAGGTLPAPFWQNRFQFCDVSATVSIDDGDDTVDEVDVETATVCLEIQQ
Briefly: Leishmania donovani Ubiquitin Activating Enzyme (LdE1). It is filed as functional. Particulars: 30 µM.

The target in test [3] is AMP-activated protein kinase, AMPK (Homo sapiens) (UniProt P54646+O43741+P54619+Q9UGJ0+Q9Y478+Q13131+Q9UGI9). The test can be described thus: AMP-dependent Kinase enzyme assay. An in vitro enzyme assay that detects ADP turnover that is directly proportional to AMPK activity. This uses naive AMPK that is activated during the assay with MK-8722. The class given is functional. Particulars: 30 µM.

Test [4] addresses Sialic acid-binding Ig-like lectin 9 (Homo sapiens) (UniProt Q9Y336). The test can be described thus: Hs-Siglec9 ALPHAscreen SOP 20170721. The following applies: 10 µM. Background: Bead proximity is the source of the signal in Alpha formats.
A further test has as its system Trypanosoma cruzi. The test can be described thus: Trypanosoma cruzi phosphomannomutase and mannose-1-phosphate guanylyltransferase assay. The class given is functional. The following applies: 10 µM.
Test [5] addresses T2, Arginase-2, mitochondrial (Homo sapiens) (UniProt P78540).
T2 sequence (whole entry): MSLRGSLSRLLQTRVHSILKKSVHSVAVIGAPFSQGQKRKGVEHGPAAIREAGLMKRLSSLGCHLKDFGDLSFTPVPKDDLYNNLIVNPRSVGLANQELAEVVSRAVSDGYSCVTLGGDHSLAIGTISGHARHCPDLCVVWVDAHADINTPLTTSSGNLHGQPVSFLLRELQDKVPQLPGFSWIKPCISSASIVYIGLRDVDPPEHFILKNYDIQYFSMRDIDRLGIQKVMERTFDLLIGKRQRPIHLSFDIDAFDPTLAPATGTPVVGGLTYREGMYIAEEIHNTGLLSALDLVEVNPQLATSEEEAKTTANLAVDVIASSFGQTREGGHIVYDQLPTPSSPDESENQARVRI
The test can be described thus: in vitro enzyme assay to detect the production of urea directly proportional to the activity of Arginase II. Further: in the data most compounds retested in dose-response had high values. It is filed as functional. The following applies: 33.3 µM.

Test [6] concerns the target T3, Proteasome subunit beta (Trypanosoma cruzi) (UniProt O96673).
T3 sequence (whole entry): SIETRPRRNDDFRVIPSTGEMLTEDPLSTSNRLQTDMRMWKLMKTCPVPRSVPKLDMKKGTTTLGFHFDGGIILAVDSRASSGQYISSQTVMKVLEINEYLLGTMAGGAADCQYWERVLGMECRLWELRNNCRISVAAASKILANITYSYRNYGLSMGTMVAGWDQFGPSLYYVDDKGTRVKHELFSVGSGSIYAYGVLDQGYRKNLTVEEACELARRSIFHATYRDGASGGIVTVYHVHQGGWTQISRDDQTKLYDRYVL
Briefly: Trypanosoma cruzi proteasome chymotrypsin-like activity (TcProtChymo) assay. Further: in the data most compounds retested in dose-response had high values. It is filed as functional. Particulars: 9.37 µM.

The species named for another test is Homo sapiens. Briefly: To identify inhibition of the IFN signalling (Jak-Stat) pathway via expression of an eGFP reporter gene under the control of an IFN-stimulated response element (ISRE) containing MxA promoter. It is filed as functional. The following applies: 30 µM.
Test [7] concerns the target T4, Tyrosyl-tRNA synthetase, putative (Trypanosoma cruzi (strain CL Brener)) (UniProt Q4DSP6).
T4 sequence (whole entry): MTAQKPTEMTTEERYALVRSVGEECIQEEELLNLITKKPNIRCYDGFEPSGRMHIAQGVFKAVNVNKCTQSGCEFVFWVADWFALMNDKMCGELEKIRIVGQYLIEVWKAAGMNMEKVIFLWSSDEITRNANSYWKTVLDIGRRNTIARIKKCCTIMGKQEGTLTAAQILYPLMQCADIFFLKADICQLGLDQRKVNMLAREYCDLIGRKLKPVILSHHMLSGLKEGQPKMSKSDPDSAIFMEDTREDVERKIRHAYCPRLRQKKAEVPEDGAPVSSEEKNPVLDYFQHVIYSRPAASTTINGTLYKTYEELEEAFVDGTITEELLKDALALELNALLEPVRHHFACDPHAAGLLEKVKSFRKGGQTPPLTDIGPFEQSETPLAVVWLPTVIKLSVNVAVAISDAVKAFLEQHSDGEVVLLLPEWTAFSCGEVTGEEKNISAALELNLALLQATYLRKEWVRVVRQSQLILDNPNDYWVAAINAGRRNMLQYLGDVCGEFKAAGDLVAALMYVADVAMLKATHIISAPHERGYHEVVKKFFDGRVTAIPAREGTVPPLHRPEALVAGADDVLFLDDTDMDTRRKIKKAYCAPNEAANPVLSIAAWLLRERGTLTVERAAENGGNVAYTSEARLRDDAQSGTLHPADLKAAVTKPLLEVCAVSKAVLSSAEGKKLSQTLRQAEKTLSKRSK
Briefly: Trypanosoma cruzi tyrosyl tRNA synthetase (TcYRS) _High Tyrosine SOP. Further: in the data most compounds retested in dose-response had high values. The class given is functional. The following applies: 30 µM.

Test [8] has as its target T4, Tyrosyl-tRNA synthetase, putative (Trypanosoma cruzi (strain CL Brener)). The test can be described thus: Trypanosoma cruzi tyrosyl tRNA synthetase (TcYRS) SOP. The following applies: 30 µM. It is filed as functional.
Test [9] addresses Chromo domain-containing protein 1 (Saccharomyces cerevisiae (strain ATCC 204508 / S288c) (Baker's yeast)) (UniProt P32657). The test can be described thus: ScCHD-1 Enzyme Inhibition Assay. Further: in the data most compounds retested in dose-response had high values. The class given is functional. Particulars: 30 µM.

Structures are written as SMILES. For some of these results: Potency and affinity values are given separately.

Sialic acid-binding Ig-like lectin 9 (Homo sapiens), sequence (Q9Y336 whole entry): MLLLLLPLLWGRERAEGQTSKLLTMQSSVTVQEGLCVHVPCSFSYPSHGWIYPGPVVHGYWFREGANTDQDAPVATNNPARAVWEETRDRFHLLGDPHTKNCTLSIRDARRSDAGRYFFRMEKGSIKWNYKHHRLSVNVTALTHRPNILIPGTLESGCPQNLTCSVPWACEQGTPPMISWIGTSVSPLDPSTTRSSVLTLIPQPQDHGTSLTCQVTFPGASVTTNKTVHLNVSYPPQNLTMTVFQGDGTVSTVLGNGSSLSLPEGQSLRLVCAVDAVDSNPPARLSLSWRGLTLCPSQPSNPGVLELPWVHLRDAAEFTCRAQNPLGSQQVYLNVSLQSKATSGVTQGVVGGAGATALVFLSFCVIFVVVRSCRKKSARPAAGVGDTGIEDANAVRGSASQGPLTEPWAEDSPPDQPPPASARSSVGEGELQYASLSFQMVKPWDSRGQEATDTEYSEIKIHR
Protein translocase subunit SecA (Escherichia coli (strain K12)), sequence (P10408 whole entry): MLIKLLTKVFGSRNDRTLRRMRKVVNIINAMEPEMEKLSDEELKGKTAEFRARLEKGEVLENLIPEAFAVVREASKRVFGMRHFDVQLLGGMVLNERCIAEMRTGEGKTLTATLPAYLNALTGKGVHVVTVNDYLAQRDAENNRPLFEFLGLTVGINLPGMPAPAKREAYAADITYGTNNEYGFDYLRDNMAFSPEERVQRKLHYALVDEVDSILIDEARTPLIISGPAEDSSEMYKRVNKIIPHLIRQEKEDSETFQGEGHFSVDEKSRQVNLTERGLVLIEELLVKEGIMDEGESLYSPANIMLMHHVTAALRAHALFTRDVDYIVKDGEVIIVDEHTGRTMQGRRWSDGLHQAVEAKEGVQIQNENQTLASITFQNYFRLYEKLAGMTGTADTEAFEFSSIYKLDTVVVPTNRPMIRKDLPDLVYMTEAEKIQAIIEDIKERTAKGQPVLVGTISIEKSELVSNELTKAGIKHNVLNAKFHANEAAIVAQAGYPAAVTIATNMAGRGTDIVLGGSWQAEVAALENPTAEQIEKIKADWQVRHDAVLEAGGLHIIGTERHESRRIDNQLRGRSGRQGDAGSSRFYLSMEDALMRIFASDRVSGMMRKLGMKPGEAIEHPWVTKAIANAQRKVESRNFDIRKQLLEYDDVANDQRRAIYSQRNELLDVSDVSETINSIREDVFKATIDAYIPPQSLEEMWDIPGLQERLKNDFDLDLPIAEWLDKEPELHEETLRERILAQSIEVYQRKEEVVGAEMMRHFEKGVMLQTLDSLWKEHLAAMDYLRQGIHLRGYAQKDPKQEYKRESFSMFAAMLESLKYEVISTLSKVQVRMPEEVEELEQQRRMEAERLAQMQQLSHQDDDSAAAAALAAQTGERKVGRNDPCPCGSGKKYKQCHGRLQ
Chromo domain-containing protein 1 (Saccharomyces cerevisiae (strain ATCC 204508 / S288c) (Baker's yeast)), sequence (P32657 whole entry, the tested form may be a part): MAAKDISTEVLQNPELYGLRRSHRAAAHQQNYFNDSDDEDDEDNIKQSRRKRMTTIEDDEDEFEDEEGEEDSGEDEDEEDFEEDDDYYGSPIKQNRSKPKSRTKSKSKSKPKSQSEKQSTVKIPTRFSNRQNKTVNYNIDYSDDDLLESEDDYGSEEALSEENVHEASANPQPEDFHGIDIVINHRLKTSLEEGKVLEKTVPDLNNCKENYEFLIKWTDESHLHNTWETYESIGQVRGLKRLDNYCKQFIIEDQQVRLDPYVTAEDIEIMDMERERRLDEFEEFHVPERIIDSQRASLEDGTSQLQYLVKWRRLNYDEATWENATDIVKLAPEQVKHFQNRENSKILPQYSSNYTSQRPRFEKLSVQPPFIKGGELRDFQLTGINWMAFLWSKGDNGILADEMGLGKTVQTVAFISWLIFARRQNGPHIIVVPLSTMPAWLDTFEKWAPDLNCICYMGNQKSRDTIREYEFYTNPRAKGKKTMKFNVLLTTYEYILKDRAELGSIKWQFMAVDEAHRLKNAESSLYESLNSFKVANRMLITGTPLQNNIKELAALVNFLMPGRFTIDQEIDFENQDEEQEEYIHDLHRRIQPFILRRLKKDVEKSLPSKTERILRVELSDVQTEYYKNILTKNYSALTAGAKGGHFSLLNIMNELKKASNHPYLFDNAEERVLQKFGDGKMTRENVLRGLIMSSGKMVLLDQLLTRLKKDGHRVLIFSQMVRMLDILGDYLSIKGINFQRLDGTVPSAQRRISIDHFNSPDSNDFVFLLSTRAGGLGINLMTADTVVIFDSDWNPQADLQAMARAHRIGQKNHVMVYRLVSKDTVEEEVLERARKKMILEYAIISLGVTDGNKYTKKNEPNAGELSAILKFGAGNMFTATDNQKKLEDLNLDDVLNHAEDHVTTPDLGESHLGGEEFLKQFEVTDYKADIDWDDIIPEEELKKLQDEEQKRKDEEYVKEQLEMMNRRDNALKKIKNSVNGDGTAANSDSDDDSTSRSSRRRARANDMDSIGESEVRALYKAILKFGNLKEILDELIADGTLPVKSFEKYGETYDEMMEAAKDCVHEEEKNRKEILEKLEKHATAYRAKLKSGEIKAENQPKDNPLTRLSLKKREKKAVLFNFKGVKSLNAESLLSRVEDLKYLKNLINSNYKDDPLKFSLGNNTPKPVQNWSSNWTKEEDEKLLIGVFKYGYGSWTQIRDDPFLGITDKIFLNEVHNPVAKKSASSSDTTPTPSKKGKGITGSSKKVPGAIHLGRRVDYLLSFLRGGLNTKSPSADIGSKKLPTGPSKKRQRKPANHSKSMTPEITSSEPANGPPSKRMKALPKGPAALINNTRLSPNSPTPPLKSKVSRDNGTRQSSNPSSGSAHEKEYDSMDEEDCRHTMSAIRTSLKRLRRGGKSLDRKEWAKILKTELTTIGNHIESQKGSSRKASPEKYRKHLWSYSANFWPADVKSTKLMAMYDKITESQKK

Turning to `CN(Cc1ccc(N2CCCCC2)cc1)Cc1noc(C(C)(C)C)n1`, the Percent Effect was -2.34% in test [1]; -13% in test [2]; -0.29% in [3]; 2.11% in test [4]; 0.492% in the test on Trypanosoma cruzi; 0% in test [5]. Besides, the Percent Effect in test [6] was 13.8%; in the test filed under Homo sapiens, 9.08%; in test [7], -2.15%; in test [8], -6.17%; in [9], -1.32%.
In the case of `Cc1csc(C2CCCN(C(=O)c3cc(Cl)c[nH]3)C2)n1` (stereo not drawn), the Percent Effect was -4.24% in [1]; 5.41% in test [2]; -0.992% in test [3]; 9.99% in test [4]; -5% with Trypanosoma cruzi; -2% in test [5]. Further, the Percent Effect in test [6] was 3.96%; in the test filed under Homo sapiens, 19%; in test [7] it was 14.3%; in test [8] it was 13.6%; in [9] it was -2.75%.
Turning to `Cc1nc(CN2CCn3cc(CNC(=O)C4CCC4)nc3C2)cs1`, the Percent Effect was -1.94% in [1]; 13.3% in test [2]; -0.557% in [3]; 6.49% in test [4]; 4.63% in the test with Trypanosoma cruzi; -45.3% in test [5]. Further, the Percent Effect in test [6] is 24.1%; in the test listed under Homo sapiens, -2.13%; in test [7] it was 9.38%; in [8] it was 27.5%; in test [9], -8.63%.
Regarding `O=C(c1ccc2c(c1)COC2)N1CCN(CC2CC2)CC1`, the Percent Effect in test [1] is -2.51%; in test [2], 5.06%; in [3] it was -1.47%; in [4] it was 8.43%; in the test on Trypanosoma cruzi it was -0.283%; in test [5] it was -1.52%. The Percent Effect in test [6] was -2.21%; in the test listed under Homo sapiens, 0.542%; in test [7], 4.43%; in [8] it was -1.27%; in test [9], 1.49%.
Take `Cn1ccc(-c2cc(C(=O)N3CCOCC3)c3ccccn23)n1`: the Percent Effect in test [1] is 1.94%; in test [2], 10.8%; in test [3], 19.9%; in [4], 17.5%; in the test with Trypanosoma cruzi, -8.5%; in [5], 2.87%. Also, the Percent Effect in test [6] was 12.7%; in the test filed under Homo sapiens, 35.5%; in [7], -4.32%; in test [8], 2.56%; in test [9], -7.76%.
Regarding `CN(Cc1ccc(Cl)s1)C(=O)NCc1nnc2n1CCC2`, the Percent Effect in test [1] was -2.21%; in test [2], 21.1%; in [3], 2.58%; in test [4], -10.7%; in the test on Trypanosoma cruzi, 4.2%; in [5], -3.96%. In addition, the Percent Effect in test [6] was 7.87%; in the test listed under Homo sapiens, 0.395%; in test [7], 6.4%; in test [8], 18.5%; in test [9], -7.27%.
In the case of `CC(CNC(=O)N1CCN(c2cnccn2)CC1)Cc1cccs1` (stereo not drawn), the Percent Effect in test [1] is -2.51%; in test [2], 2.7%; in test [3] it was 6.5%; in test [4] it was 15.7%; with Trypanosoma cruzi, -1.95%; in [5], -1.67%. Also, the Percent Effect was 10.6% in [6]; -1.65% in the test listed under Homo sapiens; 0.99% in test [7]; -6.1% in test [8]; 0.413% in test [9].
For the compound `O=C(Cn1ccc2ccccc21)NCc1ccc(C(=O)O)cc1`, the Percent Effect is -5.35% in [1]; 2.63% in test [2]; 10.1% in test [3]; 1.77% in test [4]; -1.85% in the test on Trypanosoma cruzi; 0% in test [5]. Besides, the Percent Effect in test [6] is 15.8%; in the test filed under Homo sapiens it was -18.3%; in test [7], -1.06%; in test [8] it was 10.4%; in test [9], -0.974%.
